# Cruzain Triton: qHTS Assay for Promiscuous and Specific Inhibitors of Cruzain (with detergent) | Cruzipain (Trypanosoma cruzi), P25779 | purified cruzain, Z-FR-AMC fluorescence, 0.01% Triton | Potency, µM, for inactives: max response, negative = inhibition, actives largely listed as inhibitors | 200,000 compounds, 0.43% hits;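 also: plate controls were neutral wells for no effect and buffer without enzyme for full effect; nearly all actives have a fitted effect of over 40% in size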
# Target sequence (P25779 123-467 limits assumed): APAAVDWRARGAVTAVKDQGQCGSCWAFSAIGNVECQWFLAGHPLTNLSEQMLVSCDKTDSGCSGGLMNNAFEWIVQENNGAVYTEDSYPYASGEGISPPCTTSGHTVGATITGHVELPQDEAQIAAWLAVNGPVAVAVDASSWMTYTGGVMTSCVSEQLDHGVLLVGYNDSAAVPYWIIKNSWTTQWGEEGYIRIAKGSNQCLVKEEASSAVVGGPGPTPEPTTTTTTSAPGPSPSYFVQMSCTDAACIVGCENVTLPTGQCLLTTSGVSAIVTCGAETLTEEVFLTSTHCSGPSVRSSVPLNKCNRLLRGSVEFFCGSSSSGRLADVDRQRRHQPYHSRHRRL
#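 Z-FR-AMC hydrolysis (2 uM substrate) by cruzain (1.5 nM) monitored kinetically at ex 360/em 450 nm after 15 min room-temperature compound exposure; 0.01% Triton X-100, pH 5.5, 5 mM DTT.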
# Cruzain noTriton: qHTS Assay for Promiscuous and Specific Inhibitors of Cruzain (without detergent). purified cruzain, Z-FR-AMC fluorescence, no detergent. Potency, µM, inactives show max response, negative = inhibition, hits mostly inhibitors. 200,000 compounds, 2.3% hits;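 also: plate controls were enzyme without inhibitor for no effect and buffer without enzyme for full effect; nearly all actives have a fitted effect of over 40% in size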
#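 Purified cruzain at 1.5 nM, pre-incubated 15 min with compound at room temperature in 100 mM sodium acetate pH 5.5, 5 mM DTT, 0.00005% Triton X-100. Reaction started with 2 uM Z-FR-AMC; AMC fluorescence increase over 60 s gives rate.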
# * = called active by the depositor; ? = inconclusive. A selection: hits, their analogues and other compounds. The true share with any hit is near 2.5%. Calls follow the shape of the dose curve; as a rule, active = well fitted curve in the direction sought with a large enough effect; inconclusive = small, poorly fitted or top-dose-only effect, or another doubt; inactive = no such curve, though single readings can be large; an effect the other way counts as inactive or inconclusive. Potency is read from the fitted curve at half-maximal effect.
SMILES,Cruzain Triton,Cruzain noTriton
CCOC(=O)c1c(NC(=O)CSc2nnc(-c3c[nH]c4ccccc34)n2CCOC)sc2c1CCCCC2,1%,-9%
Cc1ccc(-n2nc3c(c2NC(=O)/C=C\c2ccc4c(c2)OCO4)CSC3)cc1,-4%,32µM*
ClC1=C(Cl)C2(Cl)C3C4CC(C5OC45)C3C1(Cl)C2(Cl)Cl (stereo not given),-2%,1.6µM*
CCOc1ccc(C(=O)c2cnc3ccc(Cl)cc3c2S(=O)(=O)c2ccc(C)cc2)cc1,0%,11%
COc1ccc(-n2c(SCC(=O)Nc3sc4c(c3C#N)CCCC4)nnc2-c2ccccc2OC)cc1,-2%,25µM*
Cc1ccc(CN2CCSc3ccc(C(=O)NCc4ccc(OC(C)C)cc4)cc32)cc1,-5%,3%
CCN1CCN(c2oc(/C=C/c3ccc(OC)c(OC)c3)nc2C#N)CC1,-22%,20µM*
O=C(CCS(=O)(=O)c1cccc2nonc12)Nc1ccc(F)cc1F,-4%,-5%
Cc1ccc2c(c1)c1nnc(SCC(=O)N3CCN(c4ccc(F)cc4)CC3)nc1n2CC(=O)O,28µM*,7%
Cc1cc(Nc2ccc(C(=O)O)c(O)c2)n2ncnc2n1,-4%,6%
CCc1c(C)sc(NC(=O)CSc2nc3c(c(C(F)(F)F)n2)CCc2ccccc2-3)c1C#N,-4%,4µM*
O=C(/C(=C(/[O-])c1ccccc1)[n+]1ccccc1)c1ccc([N+](=O)[O-])cc1,-5%,-19%
COc1ccc(/C=C(\C#N)C(=O)OCC(=O)Nc2c(C)cccc2C)cc1,-1%,?
O=C(N/N=C/C=C\c1ccccc1[N+](=O)[O-])c1cc(-c2ccc3ccccc3c2)n[nH]1,-13%,7.9µM*
COc1cc2c(cc1NC(=O)CSCC(=O)O)oc1ccccc12,-5%,-19%
COc1cc2c(cc1NC(=S)Nc1cccc3ccccc13)oc1ccccc12,-8%,10µM*
COc1ccc(NS(=O)(=O)c2ccc3c(c2)n(C)c(=O)c(=O)n3C)cc1Cl,-5%,-17%
Cc1cc2nn(-c3cccc4ccccc34)nc2cc1N,-3%,16µM*
CCOC(=O)c1cnn(-c2nc(C)nc3sc4c(c23)CCC4)c1N,4%,?
Cc1c(C(=O)Nc2cccc(F)c2)oc2c1-c1nn(Cc3c(F)cccc3Cl)cc1CC2,-1%,16%
Clc1ccc(Cl)c(SCCCN2CCNCC2)c1,4%,8%
CCS(=O)(=O)c1nc(S(=O)(=O)c2ccc(C)cc2)c(NCCCOC)s1,-5%,-11%
O=C(N/N=C/c1cccc([N+](=O)[O-])c1)c1cc2c(ccc3ccccc32)o1,-13%,10µM*
O=C(CSc1nc2cc(Cl)ccc2c(=O)n1Cc1ccco1)Nc1ccc(S(=O)(=O)N2CCOCC2)cc1,-5%,?
COCCn1c(SCC(=O)c2c(C)[nH]c3ccccc23)nc2cc(C(=O)NC(C)C)ccc2c1=O,1%,12%
SMILES,Cruzain Triton,Cruzain noTriton
COc1cc(NC(=O)NCCc2c(C)nn(C)c2C)cc(OC)c1OC,1%,13%
Cc1cc(C)cc(-n2ccn3cnnc3c2=O)c1,-3%,0%
Cn1c(C(=O)NCCN2CCc3ccccc3C2)cc2c(=O)n(C)c3ccccc3c21,25µM*,?
Nc1cc2c(nc3c4ccccc4c(N)cc3[n+]2-c2cccc3ccccc23)c2ccccc12 (tested in a mixture with another compound),0%,1.3µM*
COC(=O)c1ccc(Cl)cc1NC(=O)N(C)CCc1c(C)nn(C)c1C,-1%,-4%
O=C(CCN1C(=O)c2ccccc2Sc2ncccc21)Nc1ccc(F)cc1F,-1%,4%
CC1=C(C(=O)Nc2ccc(C)cc2C)C(C(C)C)n2nc(SCc3ccccc3Cl)nc2N1 (stereo not given),-2%,14%
Nc1nc(SCc2ccccc2Cl)nc2nc3c(cc12)CCCC3,-15%,4%
CCc1cccc(C)c1NC(=O)CSc1nc2ccc(N3C(=O)c4ccccc4C3=O)cc2s1,5%,?
COc1ccc(C(CC(=O)Nc2cc(OC)c(OC)c(OC)c2)N2Cc3ccccc3C2=O)cc1 (stereo not given),-4%,?
O=C(Nc1ccc2nn(-c3ccccc3)nc2c1)c1ccc2c(c1)OCCO2,-7%,?
O=C(Nc1ccccc1N1CCCCC1)c1ccc(-c2cccc(Cl)c2)o1,-2%,-3%
CCOC(=O)CSc1nc2ccccc2n1CC(=O)N(C(C)C)C(C)C,1%,-8%
Cc1ccsc1CN(C(=O)COc1ccccc1Cl)C1CCS(=O)(=O)C1 (stereo not given),-3%,-4%
COc1ccc(/C=N/N2CCN(C3c4ccccc4-c4ccccc43)CC2)cc1O,-4%,15%
CCOc1ccc2nc(NC3=NCN(Cc4ccco4)CN3)nc(C)c2c1,-3%,-4%
O=C(Nc1ccc(Cl)cc1)c1ccc(-n2cnnc2)cc1,-1%,5%
N#C/C(=C\c1ccc(-c2ccccc2)o1)C(=O)Nn1cnnc1,-6%,-2%
Cc1cc(C)cc(NC(=O)N2CCC(N3CCN(Cc4ccccc4)C(=O)C3=O)CC2)c1,1%,20%
COc1ccc(-c2csc(N(Cc3ccccc3)C(=O)COc3ccc(Cl)cc3)n2)cc1,1%,6.3µM*
Cc1cccc(N=Nc2c(N)n[nH]c2-c2ccc(Cl)cc2)c1,-6%,25µM*
COc1ccc(-c2c(C)c3ccc(O)c(CN4CCCC(C)C4)c3oc2=O)cc1OC (stereo not given),-11%,-8%
Cc1ccc(-c2csc(-c3c(N)c(C(=O)c4ccc5c(c4)OCO5)n4ccccc34)n2)cc1,-2%,?
COc1cc(NC(=O)COc2ccc(Cl)cc2)ccc1-c1cc2ccccc2oc1=O,0%,5µM*
O=C(Cn1cc(C(=O)c2ccncc2)c(=O)c2cc(F)ccc21)Nc1ccc(Cl)cc1,-10%,-22%
SMILES,Cruzain Triton,Cruzain noTriton
Cc1ccc2oc(C(=O)Nc3c(C(=O)Nc4ccccc4)oc4ccccc34)cc(=O)c2c1,0%,-10%
O=C(NC1=NCCS1)c1csc2ccccc12,-14%,16µM*
COc1ccc2oc(-c3ccc(NC(=O)c4ccc(Cl)cc4Cl)cc3)nc2c1,-2%,10%
COc1ccc(CNC(=O)C2CCCN(S(=O)(=O)N(C)c3ccc(F)cc3)C2)cc1OC (stereo not given),-2%,10%
Cc1noc(C)c1C(=O)N1CCC2(CCCN(c3ncccn3)C2)CC1,2%,-21%
O=C(NNC(=O)c1cc2cc3ccccc3nc2s1)c1ccc(F)cc1,?,10µM*
CCOC(=O)CNC(=O)O[C@@H]1C(=O)c2cc(OC)ccc2O[C@H]1c1cccc(OC)c1,3%,0%
N=C(N)c1ccc(/C=C\c2ccc(C(=N)N)cc2)cc1,-25%,3.2µM*
O=c1c2ccccc2nc(SCc2cc([N+](=O)[O-])cc3c2OCOC3)n1-c1ccccc1,-2%,13µM*
CCOC(=O)c1c(-c2ccc(OCC)cc2)csc1NC(=O)CCN1C(=O)c2ccccc2C1=O,-4%,?
Cc1cc(C)c(OCC(=O)N/N=C/c2ccc3c(c2)OCO3)c(C)c1,0%,20µM*
CC1(C)OCC(CSC2=C(SCC3COC(C)(C)O3)C(=O)c3ncccc3C2=O)O1 (stereo not given),16µM*,?
CCOc1ccc(CNC(=S)N/N=C\c2ccc([N+](=O)[O-])cc2)cc1,-4%,20µM*
COCCCN=C1NN=C(c2cc(C)n(-c3ccccc3)c2C)CS1,-7%,-5%

# Screening results (PubChem)
